Laboratory results published in PubChem BioAssay AID2708 (National Center for Advancing Translational Sciences (NCATS), 2010).
The other results are listed elsewhere or left out. A call without a number means that no potency is given here. Results filed as inconclusive are left out. Active and inactive are the calls of the source. The call rests on the fitted dose curve; in most records, active means well fitted inhibition curve with a large enough effect; inconclusive means small, poorly fitted or top-dose-only effect; inactive means no such curve, though single readings can be large or run the other way. Peptide text beside a SMILES is read from it. * marks the point of attachment. Bz = O=C(c1ccccc1)*

The compounds below were run against ATP-dependent DNA helicase Q1 (Homo sapiens) (UniProt P46063) (assay: Confirmation qHTS Assay for Inhibitors of RecQ-Like Dna Helicase 1 (RECQ1)). Conditions: RECQ1 helicase DNA unwinding, fluorescence; series mostly up to 229 µM.
Sequence of ATP-dependent DNA helicase Q1 (Homo sapiens) (P46063 whole entry, looked up): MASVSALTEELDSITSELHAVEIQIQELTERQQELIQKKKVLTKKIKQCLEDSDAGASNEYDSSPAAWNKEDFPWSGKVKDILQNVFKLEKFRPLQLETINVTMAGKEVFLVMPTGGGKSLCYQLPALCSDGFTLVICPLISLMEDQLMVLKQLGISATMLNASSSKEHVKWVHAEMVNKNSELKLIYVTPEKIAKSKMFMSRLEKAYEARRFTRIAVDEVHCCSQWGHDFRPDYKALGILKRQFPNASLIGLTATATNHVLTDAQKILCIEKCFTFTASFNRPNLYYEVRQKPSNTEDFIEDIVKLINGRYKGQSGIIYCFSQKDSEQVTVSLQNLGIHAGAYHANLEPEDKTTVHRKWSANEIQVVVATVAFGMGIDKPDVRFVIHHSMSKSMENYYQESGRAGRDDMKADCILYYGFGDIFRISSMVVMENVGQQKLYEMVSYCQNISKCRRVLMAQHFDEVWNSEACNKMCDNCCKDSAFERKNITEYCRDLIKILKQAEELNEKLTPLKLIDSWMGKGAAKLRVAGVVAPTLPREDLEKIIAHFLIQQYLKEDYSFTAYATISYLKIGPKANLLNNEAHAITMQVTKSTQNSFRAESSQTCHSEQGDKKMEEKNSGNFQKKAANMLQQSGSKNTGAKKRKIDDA
Text: Survival of cells and the faithful propagation of the genome depend on elaborate mechanisms of detecting and repairing DNA damage. Treatment of advanced cancer relies on radiation therapy or chemotherapy, which kill cancer cells by causing extensive DNA damage. It is often found, that cancer cells develop resistance to therapy through enhanced activity of DNA repair functions; this has led to an increased interest in developing drugs that interfere with DNA repair, which could sensitize cancer cells to conventional therapy.
This validation qHTS assay pertains to human RECQ1, which is important in resolving abnormal DNA structures formed during replication or homologous recombination. Shutting down the expression of RECQ1 leads to chromosomal instability and higher radiation sensitivity in cultured cells.
The validation assay was a fluorescence quenching based kinetic qHTS for RECQ1 Helicase DNA unwinding. The activity was measured as ATP-dependent separation of a 20-bp DNA duplex extended by 30-nt single-stranded tails (forked duplex). The forked DNA substrate was tagged with rhodamine fluorophore (carboxytetramethyl rhodamine, TAMRA) and BHQ-2 (Black Hole Quencher 2) dark quencher. Strand separation results in an increase in the fluorescence of TAMRA (excitation 525 nm, emission 598 nm). This substrate construct operates in a red-shifted region where very few compound library members have been noted to fluoresce (PubChem AIDs 593 and 594). An additional feature of the assay is the inclusion of 2.5 ug/ml poly (dIdC), to reduce interference by compounds such as DNA intercalators, a major source of false inhibitors.
Opher Gileadi, Structural Genomics Consortium, University of Oxford
Screening Center PI: Austin, C.P.
Screening Center: NIH Chemical Genomics Center [NCGC]
Three uL of reaction buffer (25 mM Tris-HCl (pH 8.0), 5 mM NaCl, 2 mM MgCl2, 1mM DTT, 0.01% Tween- 20, and 2.5 ug/ml poly(dI-dC), including enzyme (50 nM RECQ1T1), were dispensed into a 1536-well Greiner black assay plate via solenoid-valve based nanoliter dispensers. Compounds (23 nl each in columns 5-48) and control (23 nl each in column 2 as dose-response) were transferred via a Kalypsys pintool equipped with a 1536-pin array. The plates were incubated for 15 min at room temperature, and then 1 ul of substrates (200 nM DNA and 2 mM ATP, final concentrations) was added to start the reaction. The plate was transferred into a ViewLux high-throughput CCD imager where the reaction progress was measured in a discontinuous kinetic mode (two reads spaced 2 hours apart, with intermediate room temperature incubation of the covered assay plate) by using standard red-fluorescence optics (excitation filter 525 nm, emission filter 598 nm). Enzyme-free and vehicle (DMSO) controls were included for signal normalization.
Further: nearly all actives have a fitted effect of over 45% in size.
Potency means the concentration at half of the fitted maximal effect.

| Structure (SMILES) | Potency |
| --- | --- |
| c1ccc(CSc2nnc(-c3ccco3)c(-c3ccco3)n2)cc1 | 39.8 µM (active) |
| O=C(NC(Cc1c[nH]c2ccccc12)C(=O)O)/C(=C/c1ccco1)NC(=O)c1ccccc1 (configuration not stated) | inactive |
| CC(=O)Nc1ccc(Nc2c3ccccc3nc3ccccc23)cc1 | 22.4 µM (active) |
| O=C(c1cc2c(s1)CCC2)N1CCN(c2ccccc2)CC1 | 39.8 µM (active) |
| O=C(N/N=C/c1sc(N2CCCCC2)nc1-c1cccs1)c1cccnc1 | inactive |
| O=C(NCc1ccccc1)C1=C[C@@H](C2CCCCC2)C[C@@H](OCc2ccc(CO)cc2)O1 | inactive |
| CC1Cc2ccccc2N1C(=O)CSc1nnc(-c2ccc(S(=O)(=O)N3CCCC3)cc2)n1C (configuration not stated) | inactive |
| CC(C)(O)c1ccccc1CC[C@H](SCC1(CC(=O)O)CC1)c1cccc(/C=C/c2ccc3ccc(Cl)cc3n2)c1 | 40.8 µM (active) |
| Oc1ccc(N=Cc2sc3ccccc3c2Cl)cc1 | inactive |
| COc1cc(C2C(C(=O)c3ccc(C)o3)=C(O)C(=O)N2CCc2ccccc2)ccc1O (configuration not stated) | inactive |
| Cc1ccc(C)n1C(Cc1ccccc1)C(=O)O (configuration not stated) | 22.4 µM (active) |
| O=C(NC(Cc1ccccc1)C(=O)N1CCCC1C(=O)O)c1ccccc1 (stereo not drawn) (Bz-Phe-Pro-OH; configuration not given here) | inactive |
| O=C(CCn1nnc2ccccc2c1=O)N[C@@H](Cc1c[nH]c2ccccc12)C(=O)O | inactive |
| CC1(C)OC2CC(=O)OC[C@@]23C1CC(=O)[C@]1(C)C3CC[C@@]2(C)C(c3ccoc3)OC(=O)C3O[C@@]321 (some centres not stated) | inactive |
| O=C(O)CCn1c(SCc2cc(=O)n3ccccc3n2)nc2ccsc2c1=O | inactive |
| COc1ccc(-c2nc3c(c(SCC(=O)Nc4ccc(C(=O)O)cc4)n2)Cc2ccccc2O3)cc1 | 2.89 µM (active) |
| Cc1ccccc1NC(=O)CN1C(=O)N/C(=C\c2cccn2-c2cccc(C(=O)O)c2)C1=O | 31.6 µM (active) |
